From publication PMC7862700, “An all-to-all approach to the identification of sequence-specific readers for epigenetic DNA modifications on cytosine” come the findings set out here.

What all share (test): DAPPL (digital affinity profiling via proximity ligation, sequencing); 10 mM Tris-HCl pH 7.5, 50 mM NaCl, 1 mM DTT, 4% glycerol, room temperature, 30 min; GST-TFs on glutathione beads, 16-mer random dsDNA library, 0.1% formaldehyde crosslink after washing; high values mean tight binding
What all share (details): protein: recombinant; tags: N-terminal GST; dsDNA, one strand shown

The target in one assay is T1, FLI1 (Homo sapiens, UniProt Q01543 1-452).
T1 sequence: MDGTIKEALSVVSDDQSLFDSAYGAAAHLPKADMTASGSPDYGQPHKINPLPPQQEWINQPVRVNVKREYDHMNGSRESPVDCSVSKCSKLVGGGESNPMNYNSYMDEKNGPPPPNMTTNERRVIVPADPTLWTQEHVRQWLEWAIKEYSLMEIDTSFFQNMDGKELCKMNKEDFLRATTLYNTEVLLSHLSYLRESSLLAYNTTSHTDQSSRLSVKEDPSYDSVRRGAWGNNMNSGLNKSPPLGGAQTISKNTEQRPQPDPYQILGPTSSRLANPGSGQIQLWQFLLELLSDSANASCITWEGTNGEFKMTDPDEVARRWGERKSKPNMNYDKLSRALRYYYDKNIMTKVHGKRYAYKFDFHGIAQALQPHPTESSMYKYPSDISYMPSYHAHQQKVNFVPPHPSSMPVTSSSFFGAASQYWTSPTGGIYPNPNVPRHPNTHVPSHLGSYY
Summed up: (§1)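 A tag-only sample was pooled with DNA-barcoded human transcription factors that had been expressed in yeast as GST fusions and captured on glutathione beads. The pools were incubated for 30 min at room temperature with 200 nmole of a random double-stranded 16-mer DNA library in Tris/NaCl/DTT/glycerol buffer, then washed, crosslinked with 0.1% formaldehyde, proximity-ligated (BsaI/T4 ligase, 1 h, 37 °C), PCR-amplified and sequenced on an Illumina NextSeq500. Binding signal is each hexamer's read frequency for a factor divided by its frequency for the tag-only sample.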

A further assay addresses T2, ELK1 (Homo sapiens, UniProt P19419 1-428).
T2 sequence: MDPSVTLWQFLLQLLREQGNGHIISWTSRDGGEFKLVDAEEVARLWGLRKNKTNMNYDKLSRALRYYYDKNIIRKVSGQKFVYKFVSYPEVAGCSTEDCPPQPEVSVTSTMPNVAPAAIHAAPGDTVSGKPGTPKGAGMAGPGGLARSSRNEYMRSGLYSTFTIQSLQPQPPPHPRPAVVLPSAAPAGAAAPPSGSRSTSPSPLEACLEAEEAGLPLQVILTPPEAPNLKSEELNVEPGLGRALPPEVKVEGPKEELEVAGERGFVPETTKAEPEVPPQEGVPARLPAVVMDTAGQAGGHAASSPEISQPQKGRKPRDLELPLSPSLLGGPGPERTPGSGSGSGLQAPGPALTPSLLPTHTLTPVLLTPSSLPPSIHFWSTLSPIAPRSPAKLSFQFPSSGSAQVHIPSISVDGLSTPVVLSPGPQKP
A digest of the protocol:
as §1

A further assay addresses T3, GABPA (Homo sapiens, UniProt Q06546 1-454).
T3 sequence: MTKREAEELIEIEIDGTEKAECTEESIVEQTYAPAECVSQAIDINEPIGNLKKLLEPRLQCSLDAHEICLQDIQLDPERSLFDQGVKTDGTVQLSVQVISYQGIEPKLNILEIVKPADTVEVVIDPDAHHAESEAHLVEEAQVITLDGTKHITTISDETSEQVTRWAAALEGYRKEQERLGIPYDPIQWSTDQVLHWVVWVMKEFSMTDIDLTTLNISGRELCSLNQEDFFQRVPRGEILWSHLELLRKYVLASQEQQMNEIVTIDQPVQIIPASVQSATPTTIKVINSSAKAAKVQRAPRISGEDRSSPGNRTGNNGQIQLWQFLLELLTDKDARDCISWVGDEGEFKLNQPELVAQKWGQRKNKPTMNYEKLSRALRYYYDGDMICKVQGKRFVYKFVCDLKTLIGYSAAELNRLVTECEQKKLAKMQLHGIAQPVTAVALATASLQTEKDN
Summed up: as §1

The next assay addresses T4, ERG (Homo sapiens, UniProt P11308 1-479).
T4 sequence: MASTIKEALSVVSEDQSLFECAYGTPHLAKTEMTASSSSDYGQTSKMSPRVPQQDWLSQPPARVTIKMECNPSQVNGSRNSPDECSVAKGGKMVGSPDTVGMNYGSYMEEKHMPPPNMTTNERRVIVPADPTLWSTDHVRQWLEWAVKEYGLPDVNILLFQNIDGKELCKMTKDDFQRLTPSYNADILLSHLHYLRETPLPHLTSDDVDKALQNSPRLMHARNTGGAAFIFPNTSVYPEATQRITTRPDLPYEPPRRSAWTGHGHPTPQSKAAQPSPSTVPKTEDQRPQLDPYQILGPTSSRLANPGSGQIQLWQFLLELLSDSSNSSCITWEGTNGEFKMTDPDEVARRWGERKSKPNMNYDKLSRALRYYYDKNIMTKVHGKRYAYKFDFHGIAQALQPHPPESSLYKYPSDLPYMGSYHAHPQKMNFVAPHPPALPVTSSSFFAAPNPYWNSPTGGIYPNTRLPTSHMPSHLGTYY
A digest of the protocol:
as §1

For a further assay, the target named is ELF1 (Homo sapiens, UniProt P32519 1-619). A digest of the protocol: as §1
ELF1, sequence (P32519 whole entry): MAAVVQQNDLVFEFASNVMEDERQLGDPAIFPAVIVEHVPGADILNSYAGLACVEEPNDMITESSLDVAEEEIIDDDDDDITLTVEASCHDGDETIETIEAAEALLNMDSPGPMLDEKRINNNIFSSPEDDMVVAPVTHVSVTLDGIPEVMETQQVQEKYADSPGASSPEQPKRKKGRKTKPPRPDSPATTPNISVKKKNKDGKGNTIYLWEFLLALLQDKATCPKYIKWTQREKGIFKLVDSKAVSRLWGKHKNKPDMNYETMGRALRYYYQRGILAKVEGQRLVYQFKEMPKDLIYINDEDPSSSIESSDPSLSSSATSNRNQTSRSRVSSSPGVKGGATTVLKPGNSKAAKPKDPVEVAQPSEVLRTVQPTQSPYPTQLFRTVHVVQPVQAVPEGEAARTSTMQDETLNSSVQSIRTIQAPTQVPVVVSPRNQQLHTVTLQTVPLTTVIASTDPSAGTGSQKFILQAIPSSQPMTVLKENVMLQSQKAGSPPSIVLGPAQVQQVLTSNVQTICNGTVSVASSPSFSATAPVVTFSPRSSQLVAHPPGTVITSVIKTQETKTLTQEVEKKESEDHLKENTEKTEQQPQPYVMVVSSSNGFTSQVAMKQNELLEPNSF
The target in another assay is T5, EHF (Homo sapiens, UniProt Q9NZC4 1-300).
T5 sequence: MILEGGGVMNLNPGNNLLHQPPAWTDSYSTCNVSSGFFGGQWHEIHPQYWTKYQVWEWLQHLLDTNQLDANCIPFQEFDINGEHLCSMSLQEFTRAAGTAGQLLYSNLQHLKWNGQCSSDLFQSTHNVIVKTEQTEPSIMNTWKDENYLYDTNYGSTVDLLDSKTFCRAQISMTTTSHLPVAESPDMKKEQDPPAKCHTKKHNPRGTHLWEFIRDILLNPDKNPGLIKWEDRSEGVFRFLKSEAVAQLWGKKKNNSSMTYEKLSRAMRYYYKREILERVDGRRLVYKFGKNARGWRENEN
A digest of the protocol:
as §1

The target of a further assay is SPI1 (Homo sapiens, UniProt P17947 1-270). Summed up: as §1
A further assay addresses SPIB (Homo sapiens, UniProt Q01892 1-262). A digest of the protocol: as §1
In the next assay the target is T6, ELK3 (Homo sapiens, UniProt P41970 1-407).
T6 sequence: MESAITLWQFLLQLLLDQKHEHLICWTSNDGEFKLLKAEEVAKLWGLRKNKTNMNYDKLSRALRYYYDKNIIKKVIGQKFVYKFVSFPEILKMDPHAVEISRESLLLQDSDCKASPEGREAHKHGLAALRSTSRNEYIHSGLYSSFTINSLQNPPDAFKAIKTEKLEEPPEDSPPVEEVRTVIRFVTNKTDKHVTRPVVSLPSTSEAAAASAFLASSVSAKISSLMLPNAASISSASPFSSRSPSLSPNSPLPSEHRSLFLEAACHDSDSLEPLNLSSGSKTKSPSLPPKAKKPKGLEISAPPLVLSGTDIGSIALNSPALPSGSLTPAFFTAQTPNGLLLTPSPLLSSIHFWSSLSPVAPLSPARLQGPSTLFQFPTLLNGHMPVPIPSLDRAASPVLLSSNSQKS
Summed up: as §1

For a further assay, the target named is T7, FEV (Homo sapiens, UniProt Q99581 1-238).
T7 sequence: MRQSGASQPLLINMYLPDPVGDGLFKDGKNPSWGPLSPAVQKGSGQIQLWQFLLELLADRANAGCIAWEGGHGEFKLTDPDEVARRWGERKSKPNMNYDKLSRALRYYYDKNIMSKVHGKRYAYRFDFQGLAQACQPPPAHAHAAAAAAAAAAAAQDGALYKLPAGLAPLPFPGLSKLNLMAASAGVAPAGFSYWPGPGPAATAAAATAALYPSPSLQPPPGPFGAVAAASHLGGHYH
A digest of the protocol:
as §1

The next assay deals with ETV5 (Homo sapiens, UniProt P41161 1-510). Summed up:
as §1

Another assay concerns the target T8, SPIC (Homo sapiens, UniProt Q8N5J4 1-248).
T8 sequence: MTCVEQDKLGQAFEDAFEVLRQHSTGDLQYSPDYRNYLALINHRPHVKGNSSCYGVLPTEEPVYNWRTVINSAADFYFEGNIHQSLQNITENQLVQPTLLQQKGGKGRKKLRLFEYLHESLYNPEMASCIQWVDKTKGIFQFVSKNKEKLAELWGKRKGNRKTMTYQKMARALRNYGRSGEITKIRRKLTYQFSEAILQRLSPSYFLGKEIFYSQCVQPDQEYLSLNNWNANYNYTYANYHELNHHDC
Summed up:
as §1

For a further assay, the target named is ELF4 (Homo sapiens, UniProt Q99607 1-663). Summed up:
as §1

For another assay, the target named is T9, ELK4 (Homo sapiens, UniProt P28324-2 1-405).
T9 sequence: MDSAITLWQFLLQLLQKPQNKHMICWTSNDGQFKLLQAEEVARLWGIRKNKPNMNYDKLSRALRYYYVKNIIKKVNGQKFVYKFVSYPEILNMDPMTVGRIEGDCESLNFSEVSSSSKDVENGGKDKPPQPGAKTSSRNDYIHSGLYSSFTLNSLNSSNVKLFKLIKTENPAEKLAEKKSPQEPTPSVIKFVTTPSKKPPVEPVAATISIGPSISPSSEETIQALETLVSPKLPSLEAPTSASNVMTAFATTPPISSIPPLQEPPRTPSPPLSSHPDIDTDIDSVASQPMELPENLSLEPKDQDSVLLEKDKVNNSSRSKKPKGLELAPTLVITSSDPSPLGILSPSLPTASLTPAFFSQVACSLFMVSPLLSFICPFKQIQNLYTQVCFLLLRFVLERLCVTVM
Summed up:
as §1

The next assay concerns the target T10, ETV2 (Homo sapiens, UniProt O00321 1-342).
T10 sequence: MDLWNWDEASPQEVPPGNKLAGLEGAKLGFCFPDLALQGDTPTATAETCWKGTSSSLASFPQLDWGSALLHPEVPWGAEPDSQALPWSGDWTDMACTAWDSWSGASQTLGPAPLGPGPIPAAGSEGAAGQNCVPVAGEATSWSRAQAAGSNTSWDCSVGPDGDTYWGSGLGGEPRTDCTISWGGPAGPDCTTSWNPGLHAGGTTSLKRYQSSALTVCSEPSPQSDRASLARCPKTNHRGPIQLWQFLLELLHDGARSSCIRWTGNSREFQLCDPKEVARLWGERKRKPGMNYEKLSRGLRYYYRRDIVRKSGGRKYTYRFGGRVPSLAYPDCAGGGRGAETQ
A digest of the protocol: as §1

The next assay concerns the target T11, ELF3 (Homo sapiens, UniProt P78545 1-371).
T11 sequence: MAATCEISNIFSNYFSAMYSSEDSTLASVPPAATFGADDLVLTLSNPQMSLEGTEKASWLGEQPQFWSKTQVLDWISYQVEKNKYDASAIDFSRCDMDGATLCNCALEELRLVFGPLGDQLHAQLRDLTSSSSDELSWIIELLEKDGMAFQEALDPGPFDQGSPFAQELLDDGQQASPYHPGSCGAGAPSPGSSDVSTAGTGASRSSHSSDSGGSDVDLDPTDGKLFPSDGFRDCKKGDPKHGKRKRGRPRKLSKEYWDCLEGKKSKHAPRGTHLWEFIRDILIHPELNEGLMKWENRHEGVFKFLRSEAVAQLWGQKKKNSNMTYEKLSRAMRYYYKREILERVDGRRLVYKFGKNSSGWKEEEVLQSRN
Summed up: as §1

The target of another assay is ETV1 (Homo sapiens, UniProt P50549 1-477). A digest of the protocol: as §1
ETV1, sequence (P50549 whole entry): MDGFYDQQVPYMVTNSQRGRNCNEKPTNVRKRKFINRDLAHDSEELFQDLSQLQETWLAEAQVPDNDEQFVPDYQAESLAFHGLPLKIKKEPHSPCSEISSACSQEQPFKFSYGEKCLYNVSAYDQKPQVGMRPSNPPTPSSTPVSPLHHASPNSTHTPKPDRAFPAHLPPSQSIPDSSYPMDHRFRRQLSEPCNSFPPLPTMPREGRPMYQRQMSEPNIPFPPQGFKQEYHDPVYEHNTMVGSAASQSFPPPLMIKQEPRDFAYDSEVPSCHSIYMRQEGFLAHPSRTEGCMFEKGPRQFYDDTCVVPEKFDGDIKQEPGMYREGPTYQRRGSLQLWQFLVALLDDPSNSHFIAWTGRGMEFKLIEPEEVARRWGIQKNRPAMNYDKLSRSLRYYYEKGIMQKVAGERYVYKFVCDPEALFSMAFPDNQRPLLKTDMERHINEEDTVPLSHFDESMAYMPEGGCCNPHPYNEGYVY

ELF4, sequence (Q99607 whole entry): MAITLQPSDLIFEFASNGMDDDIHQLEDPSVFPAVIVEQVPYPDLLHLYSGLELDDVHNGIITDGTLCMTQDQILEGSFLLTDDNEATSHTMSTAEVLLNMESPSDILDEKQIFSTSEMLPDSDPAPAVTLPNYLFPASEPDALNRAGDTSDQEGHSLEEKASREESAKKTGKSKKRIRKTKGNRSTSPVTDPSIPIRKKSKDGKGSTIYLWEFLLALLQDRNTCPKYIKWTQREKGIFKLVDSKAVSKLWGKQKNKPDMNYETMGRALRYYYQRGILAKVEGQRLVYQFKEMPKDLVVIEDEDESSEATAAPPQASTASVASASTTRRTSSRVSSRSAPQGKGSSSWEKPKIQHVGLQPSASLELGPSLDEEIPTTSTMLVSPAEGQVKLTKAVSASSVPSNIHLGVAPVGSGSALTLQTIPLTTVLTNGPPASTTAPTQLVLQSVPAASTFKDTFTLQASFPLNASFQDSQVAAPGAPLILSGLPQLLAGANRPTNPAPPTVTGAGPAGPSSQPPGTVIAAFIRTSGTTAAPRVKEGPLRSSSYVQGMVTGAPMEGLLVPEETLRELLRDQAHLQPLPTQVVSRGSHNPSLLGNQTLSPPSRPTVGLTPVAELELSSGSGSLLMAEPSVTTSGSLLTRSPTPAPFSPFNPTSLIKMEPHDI
ETV5, sequence (P41161 whole entry): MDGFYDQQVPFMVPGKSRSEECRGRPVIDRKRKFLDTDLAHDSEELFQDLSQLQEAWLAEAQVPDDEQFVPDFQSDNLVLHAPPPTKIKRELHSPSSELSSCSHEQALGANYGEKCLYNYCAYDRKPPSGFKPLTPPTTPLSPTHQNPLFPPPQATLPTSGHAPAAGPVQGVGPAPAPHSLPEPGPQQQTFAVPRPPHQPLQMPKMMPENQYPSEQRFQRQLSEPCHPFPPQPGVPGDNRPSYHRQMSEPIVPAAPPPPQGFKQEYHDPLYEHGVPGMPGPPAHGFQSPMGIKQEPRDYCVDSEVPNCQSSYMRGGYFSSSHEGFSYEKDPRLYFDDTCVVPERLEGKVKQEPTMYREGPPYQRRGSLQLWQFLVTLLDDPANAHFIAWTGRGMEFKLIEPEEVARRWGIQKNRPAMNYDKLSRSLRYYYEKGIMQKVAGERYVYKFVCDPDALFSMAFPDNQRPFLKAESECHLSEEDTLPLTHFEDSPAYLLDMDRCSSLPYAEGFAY
SPIB, sequence (Q01892 whole entry): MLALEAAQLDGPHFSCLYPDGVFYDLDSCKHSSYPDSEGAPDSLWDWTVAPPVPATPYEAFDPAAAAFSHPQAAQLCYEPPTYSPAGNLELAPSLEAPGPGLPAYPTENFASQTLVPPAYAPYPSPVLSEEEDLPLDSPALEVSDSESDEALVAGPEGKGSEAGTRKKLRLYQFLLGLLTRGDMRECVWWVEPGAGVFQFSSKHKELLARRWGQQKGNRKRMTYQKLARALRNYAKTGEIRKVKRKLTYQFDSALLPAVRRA

For TGCCAT, the binding signal was 1.11 fold enrichment (6-mer frequency, TF over GST control) in the assay with FLI1; 1.06 fold enrichment (6-mer frequency, TF over GST control) in the assay with ELK1; 1.26 fold enrichment (6-mer frequency, TF over GST control) with GABPA; 1.21 fold enrichment (6-mer frequency, TF over GST control) with ERG; 1.1 fold enrichment (6-mer frequency, TF over GST control) with ELF1; 1.21 fold enrichment (6-mer frequency, TF over GST control) in the assay with EHF. The binding signal with SPI1 was 1.17 fold enrichment (6-mer frequency, TF over GST control); in the assay with SPIB it was 1.16 fold enrichment (6-mer frequency, TF over GST control); with ELK3, 1.12 fold enrichment (6-mer frequency, TF over GST control); with FEV, 1.07 fold enrichment (6-mer frequency, TF over GST control); with ETV5, 1.03 fold enrichment (6-mer frequency, TF over GST control); with SPIC, 1.12 fold enrichment (6-mer frequency, TF over GST control). Also, the binding signal with ELF4 is 1.1 fold enrichment (6-mer frequency, TF over GST control); with ELK4 it was 1.11 fold enrichment (6-mer frequency, TF over GST control); in the assay with ETV2, 1.14 fold enrichment (6-mer frequency, TF over GST control); with ELF3 it was 1.08 fold enrichment (6-mer frequency, TF over GST control); with ETV1, 1.17 fold enrichment (6-mer frequency, TF over GST control).
